Assay outcomes (PubChem BioAssay)
An excerpt weighted towards active compounds, which were near 2.8% of everything screened.
LGR2 antag – blocks bursicon-induced cAMP signaling via Drosophila LGR2. inhibition, % at 9.99 µM. 380,000 compounds, 0.35% hits. AID 720647. HEK293 LGR2, CRE-luciferase, bursicon-stimulated, 4 h;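 active means drop in luminescence signal, shown as inhibition above about 50% in the replicate tests, limit read from the data, passing the limit was not always enough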;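 further: agonist challenge used bursicon conditioned medium at about half maximal strength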
TROY NFkB inh – inhibitors of TROY-dependent NF-kB signaling | 360,000 compounds, 0.98% hits | inhibition, % at 10 µM | Q293 LMP1-TROYcd NF-kB luciferase reporter, 4 h | AID 1347056;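 active means compounds whose plate-normalised and pattern-corrected inhibition of the luciferase reporter signal at the single screening dose is 50% or more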
TWEAK Fn14 block – inhibitors of TWEAK-Fn14 interaction signaling. 360,000 compounds, 2% hits. TWEAK-stimulated Fn14 reporter cells, luciferase luminescence, 8 h. inhibition, % at 10 µM; in the data active means inhibition above about 50%
PAX8 inh HTS – inhibitors of PAX8 transcriptional activity in RMG-I cells. RMG-I TPO-luciferase reporter, SteadyGlo, 24 h. 360,000 compounds, 1.2% hits. inhibition, % at 12.6 µM;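 active means mean replicate inhibition at least 60% with every replicate also reaching 60%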;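 further: luciferase light reporting Pax8 driven TPO promoter activity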
EWS-Fli inh – EWS/Fli transcriptional activity inhibition | A673 NR0B1-luciferase reporter, viability-normalised | inhibition, % at 12.6 µM | 350,000 compounds, 0.67% hits | AID 651661;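 active means mean inhibition of at least 50% after viability correction, with every replicate also passing that limit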;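 further: firefly luciferase signal divided by Alamar Blue viability fluorescence both relative to DMSO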
Of the large screens only hits and unclear results are named; the others gave an inactive call.

Cc1[nH]n(-c2nc(-c3ccc(Cl)cc3)cs2)c(=O)c1N=Nc1ccc(O)cc1	TWEAK Fn14 block 87.7
C[C@H](CO)N1C[C@H](C)[C@H](CN(C)Cc2ccc(C(F)(F)F)cc2)OCCCC[C@H](C)Oc2ccc(NC(=O)Cc3ccccc3)cc2C1=O	PAX8 inh HTS 110 (no result: TROY NFkB inh, TWEAK Fn14 block)
CO[C@@H]1CN(C)C(=O)c2cc(NC(C)=O)ccc2OC[C@H](C)N(C(=O)C2CCC2)C[C@H]1C	none (no result: TROY NFkB inh, TWEAK Fn14 block, PAX8 inh HTS, EWS-Fli inh)
Cc1onc(-c2ccc3c(c2)OCO3)c1-c1ccc2[nH]ccc2c1	TWEAK Fn14 block 61.5
C[C@@H]1CN([C@H](C)CO)C(=O)c2cc(C#CC3CCCC3)cnc2O[C@H]1CN(C)C(=O)Nc1ccccc1	none (no result: TROY NFkB inh, TWEAK Fn14 block)
C[C@@H]1CCCCO[C@H](CN(C)C(=O)NC2CCCCC2)[C@H](C)CN([C@@H](C)CO)C(=O)c2cc(NS(=O)(=O)c3ccccc3)ccc2O1	none (no result: TROY NFkB inh, TWEAK Fn14 block)
CC(C)NC(=O)Nc1cccc2c1O[C@@H](CN(C)C(=O)NC1CCCCC1)[C@@H](C)CN([C@@H](C)CO)C2=O	none (no result: TROY NFkB inh, TWEAK Fn14 block)
Cc1cc(=O)n2[nH]c(C)c(-c3ccccc3)c2n1	none (no result: LGR2 antag, PAX8 inh HTS, EWS-Fli inh)
CCC(C(=O)NC(C)CCc1ccco1)n1nc(C)n2c(cc3occc32)c1=O (stereo not given)	none (no result: LGR2 antag, PAX8 inh HTS, EWS-Fli inh)
CNC(=O)C[C@@H]1CC[C@@H]2[C@H](COC[C@@H](O)CN2C(=O)Nc2ccc3c(c2)OCO3)O1	none (no result: TROY NFkB inh, TWEAK Fn14 block, PAX8 inh HTS, EWS-Fli inh)
O=C(C[C@H]1CC[C@@H]2[C@H](COC[C@H](O)CN2Cc2ccccc2F)O1)N[C@@H]1CCN(Cc2ccccc2)C1	none (no result: TROY NFkB inh, TWEAK Fn14 block)
O=C(Nc1ccccc1)N1C[C@H]2[C@@H](c3ccccc31)[C@@H](CO)N2CC1CCCC1	none (no result: TROY NFkB inh, TWEAK Fn14 block)
CCNc1cc2c(cc1O)CCC1C2CCC2(C)C(O)CCC12 (stereo not given)	none
C[C@@H]1CN([C@H](C)CO)S(=O)(=O)c2ccc(C#CC3CC3)cc2O[C@@H]1CN(C)C(=O)c1ccncc1	none (no result: LGR2 antag, TROY NFkB inh, TWEAK Fn14 block, PAX8 inh HTS)
CN(CC(=O)O)S(=O)(=O)c1cc(Cl)ccc1Cl	TROY NFkB inh 57.4 (no result: PAX8 inh HTS)
Cc1cccc(NCc2ccc(O)c3ncccc23)c1	LGR2 antag inconclusive, PAX8 inh HTS 79
C[C@H](CO)N1C[C@H](C)[C@H](CN(C)S(=O)(=O)c2cccs2)Oc2ccc(NC(=O)Cn3cnnn3)cc2C1=O	none (no result: TROY NFkB inh, TWEAK Fn14 block, PAX8 inh HTS)
Cc1cc(NC(=O)Cn2cc([N+](=O)[O-])cn2)no1	TROY NFkB inh 88.2
Cc1cc(C)c2nc(C)cc(N/N=C/c3ccc(O)cc3)c2c1	PAX8 inh HTS 94, EWS-Fli inh 67
C(=C\c1ccc(C2[C@H]3CNC[C@@H]2N3Cc2cncnc2)cc1)/c1ccccc1 (stereo not given in full)	none (no result: TROY NFkB inh, TWEAK Fn14 block)
CCCn1nc(C(=O)Nc2ccc3nc(N4CCOCC4)sc3c2)ccc1=O	TROY NFkB inh 53.5
C[C@@H]1CCCCO[C@H](CN(C)C)[C@@H](C)CN([C@H](C)CO)C(=O)c2cc(NS(=O)(=O)c3ccc(Cl)cc3)ccc2O1	none (no result: TROY NFkB inh, TWEAK Fn14 block)
CCCCC(=O)NC(c1ccc(Cl)cc1Cl)c1ccc2cccnc2c1O (stereo not given)	PAX8 inh HTS 66
COc1ccccc1C(=O)Nc1ccc2c(c1)nc(CCNC(=O)c1ccccc1)n2C	EWS-Fli inh 65.1
O=C(C[C@H]1CC[C@@H]2[C@H](COC[C@@H](O)CN2Cc2ccc(Cl)cc2)O1)NCc1cccc(F)c1	none (no result: TROY NFkB inh, TWEAK Fn14 block, PAX8 inh HTS, EWS-Fli inh)
CCC(=O)N1CCN(c2cc(C)ccc2C)CC1	TWEAK Fn14 block 76.2 (no result: LGR2 antag, EWS-Fli inh)
COc1ccc(S(=O)(=O)N(C)C[C@H]2Oc3ccc(NC(=O)NC4CCCCC4)cc3C(=O)N([C@@H](C)CO)C[C@@H]2C)cc1	none (no result: TROY NFkB inh, TWEAK Fn14 block, PAX8 inh HTS)
COc1ccc(-c2csc(C3=C(O)CN(Cc4ccc(Cl)cc4)C3=N)n2)cc1OC	none (no result: PAX8 inh HTS)
CCC1=Nc2cc(C(=O)NCC3CCCO3)ccc2Sc2ccc(Cl)cc21 (stereo not given)	EWS-Fli inh 57
O=C(CSc1nnc(-c2ccc(Cl)cc2)n1Cc1ccco1)Nc1ccc2c(c1)OCCO2	TROY NFkB inh 52 (no result: LGR2 antag, PAX8 inh HTS, EWS-Fli inh)
CCc1ccc2[nH]c(=O)c(C(c3nnnn3CCOC)N3CCN(c4ccccc4F)CC3)cc2c1 (stereo not given)	TROY NFkB inh 53.1 (no result: LGR2 antag, PAX8 inh HTS, EWS-Fli inh)
CC(=O)Nc1cc(-c2cccc(NS(C)(=O)=O)c2)cn2c(-c3cccc(C(C)=O)c3)cnc12	none
CO[C@H]1CN(C)C(=O)c2cc(NS(=O)(=O)c3ccccc3Cl)ccc2OC[C@@H](C)NC[C@@H]1C	none (no result: TROY NFkB inh, TWEAK Fn14 block, PAX8 inh HTS)
Cc1ccc(-c2ccc(=O)n(CCC(=O)N3CCN(Cc4ccccc4)CC3)n2)cc1	none
CC(NC(=O)c1ccc([N+](=O)[O-])o1)C12CC3CC(CC(C3)C1)C2 (stereo not given)	PAX8 inh HTS 66
Cc1noc2ncnc(Sc3ccccc3Cl)c12	TROY NFkB inh 54.2 (no result: PAX8 inh HTS, EWS-Fli inh)
O=C(Nc1nc(-c2ccccn2)cs1)c1cc(Cl)ccc1[N+](=O)[O-]	PAX8 inh HTS 80
CCOc1ccccc1C1C2=C(COC2=O)Nc2cc3c(cc21)OCO3 (stereo not given)	PAX8 inh HTS 87.9
Nc1nn(-c2cccc(F)n2)cc1-c1ccc(Cl)cc1	none
CC(=O)c1c(C)oc2ccc(NS(=O)(=O)c3ccc(F)cc3C)cc12	TWEAK Fn14 block 56.3
COC(=O)c1cc(=O)nc(NN=Cc2ccccc2)s1	none (no result: TROY NFkB inh, TWEAK Fn14 block)
CC(=O)Nc1cccc(NC(=O)CSc2ncc(-c3ccc(Cl)cc3)n2Cc2ccco2)c1	TROY NFkB inh 61, TWEAK Fn14 block 81 (no result: LGR2 antag, EWS-Fli inh)
Cn1nnnc1Sc1ncnc2scc(-c3ccc(F)cc3)c12	TWEAK Fn14 block 57, PAX8 inh HTS 108 (no result: LGR2 antag, EWS-Fli inh)
COc1ccc(CN(C)C[C@H]2OCCCC[C@H](C)Oc3ccc(NC(=O)Nc4ccccc4)cc3C(=O)N([C@H](C)CO)C[C@H]2C)cc1	EWS-Fli inh 65 (no result: TROY NFkB inh, TWEAK Fn14 block)
CCCNC(=O)Nc1ccc2c(c1)OC[C@@H](C)N(Cc1ccc(-c3ccccn3)cc1)C[C@@H](C)[C@H](OC)CN(C)C2=O	PAX8 inh HTS 95 (no result: TROY NFkB inh, TWEAK Fn14 block)
C=CC(C)(C)c1c2occc2c(O)c2ccc(=O)oc12	none (no result: PAX8 inh HTS)
CCCC#Cc1ccc([C@@H]2[C@H](CO)N3CCCCN(S(=O)(=O)Cc4ccccc4)C[C@@H]23)cc1	PAX8 inh HTS 117, EWS-Fli inh 59 (no result: TROY NFkB inh, TWEAK Fn14 block)
CCOc1ccc2nc(N3CCC(C(=O)N4CCN(c5ncccn5)CC4)CC3)sc2c1	none
O=C(C[C@@H]1C[C@@H]2c3cc(NC(=O)NC4CCCCC4)ccc3O[C@@H]2[C@H](CO)O1)NCc1ccccc1	none (no result: TROY NFkB inh, TWEAK Fn14 block)
Cc1onc(C(=O)N2CCN(C(c3ccccc3)c3ccccc3)CC2)c1[N+](=O)[O-]	PAX8 inh HTS 97.5
CCOC(=O)NC(=O)/C(C#N)=N\Nc1ccc(Cl)cc1	none (no result: LGR2 antag, PAX8 inh HTS, EWS-Fli inh)
CC(C)[C@H](C)NC(=O)N(C)C[C@@H]1OCc2ccccc2-c2ccccc2C(=O)N([C@H](C)CO)C[C@@H]1C	none (no result: TROY NFkB inh, TWEAK Fn14 block)
O=C(NCCc1ccccc1)C1CCCN1C(=O)NCc1ccccc1 (stereo not given)	none (no result: LGR2 antag, PAX8 inh HTS, EWS-Fli inh)
O=C(CN1C(=O)c2ccccc2S1(=O)=O)c1ccc2c(c1)OCCCO2	LGR2 antag 93, TROY NFkB inh 81, TWEAK Fn14 block 102, PAX8 inh HTS 104, EWS-Fli inh 89
